Source: PubChem BioAssay AID1159580 (chemical genetic matrix, 2015)
Screen size: about 5,500 compounds; about 2,000 (36%) were called active. Roughly 18% stayed inconclusive and do not appear here. Cut-off read from the data, not from the text of the source: active = normalized growth mostly below about 0.91 (no sharp cut-off); inconclusive = no clear call, values can overlap the other calls; inactive = mostly above about 0.92. Some of the results follow.

Experiment: chemical genetic growth profiling, strain panel (AID 1159580);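 note: tested at 20 µM; growth read once vehicle control cultures reached saturation at 30 °C; 1 = growth at the plate median or of vehicle wells; lower values mean less growth of the strain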
Conditions: S. cerevisiae deletion strains, growth OD

Measured: normalized growth

FC(F)(F)c1ccccc1-n1ccnc1
inactive: locus YAL021C, strain ccr4, active compounds read low 0.971 | locus YAL026C, strain drs2, active compounds read low 1.02 | locus YAL030W, strain snc1, active compounds read low 1.01 | locus YAL040C, strain CLN3, active compounds read low 1.01 | locus YBL061C, strain skt5, active compounds read low 1.01 | locus YBR009C, strain hhf1, active compounds read low 1.08 | locus YBR023C, strain chs3, active compounds read low 1 | locus YBR171W, strain sec66, active compounds read low 0.966 | locus YBR231C, strain swc5, active compounds read low 1 | locus YBR279W, strain paf1, active compounds read low 1 | locus YCL011C, strain gbp2, active compounds read low 0.998 | locus YCL016C, strain dcc1, active compounds read low 1.01 | locus YCL061C, strain MRC1 (second series), active compounds read low 1 | locus YCL061C, strain MRC1, active compounds read low 1 | locus YCL069W, strain vba3, active compounds read low 0.999 | locus YCR088W, strain abp1, active compounds read low 0.986 | locus YDL005C, strain med2, active compounds read low 0.992 | locus YDL040C, strain nat1, active compounds read low 1 | locus YDR001C, strain nth1, active compounds read low 0.988 | locus YDR069C, strain doa4, active compounds read low 0.999 | locus YDR137W, strain rgp1, active compounds read low 0.949 | locus YDR159W, strain sac3, active compounds read low 1.04 | locus YDR195W, strain ref2 1.03 | locus YDR297W, strain sur2, active compounds read low 0.995 | locus YDR334W, strain swr1, active compounds read low 0.963 | locus YDR335W, strain msn5, active compounds read low 0.988 | locus YDR363W, strain ESC2, active compounds read low 1.02 | locus YDR392W, strain spt3, active compounds read low 0.993 | locus YEL003W, strain gim4, active compounds read low 0.987 | locus YEL037C, strain rad23, active compounds read low 1 | locus YEL061C, strain CIN8 (second series), active compounds read low 0.995 | locus YER002W, strain NOP16, active compounds read low 0.991 | locus YER015W, strain faa2, active compounds read low 1 | locus YER016W, strain bim1, active compounds read low 1.01 | locus YER111C, strain swi4, active compounds read low 0.999 | locus YER155C, strain BEM2 (second series), active compounds read low 1.04 | locus YFR010W, strain ubp6, active compounds read low 1 | locus YGL167C, strain pmr1, active compounds read low 1.01 | locus YGL173C, strain kem1, active compounds read low 1.01 | locus YGL227W, strain vid30, active compounds read low 1.02 | locus YGL240W, strain doc1, active compounds read low 1.06 | locus YGL253W, strain hxk2, active compounds read low 1 | locus YHR013C, strain ard1, active compounds read low 0.998 | locus YHR027C, strain rpn1, active compounds read low 0.99 | locus YHR030C, strain SLT2, active compounds read low 0.993 | locus YHR079C, strain IRE1, active compounds read low 1.01 | locus YHR142W, strain chs7, active compounds read low 0.935 | locus YJL092W, strain hpr5, active compounds read low 0.975 | locus YJL095W, strain BCK1 (second series), active compounds read low 0.994 | locus YJL095W, strain BCK1, active compounds read low 1 | locus YJL115W, strain asf1, active compounds read low 0.983 | locus YJL129C, strain trk1, active compounds read low 0.974 | locus YJL154C, strain vps35, active compounds read low 1 | locus YJL164C, strain tpk1, active compounds read low 0.978 | locus YJL166W, strain qcr8, active compounds read low 1.01 | locus YJL187C, strain SWE1, active compounds read low 1 | locus YJR066W, strain TOR1, active compounds read low 0.936 | locus YKL160W, strain elf1, active compounds read low 0.971 | locus YKR026C, strain gcn3, active compounds read low 0.993 | locus YKR091W, strain srl3, active compounds read low 1 | locus YLL001W, strain dnm1, active compounds read low 1 | locus YLL026W, active compounds read low 1 | locus YLL041C, strain sdh2, active compounds read low 0.994 | locus YLR027C, strain aat2, active compounds read low 0.99 | locus YLR113W, strain HOG1, active compounds read low 1.05 | locus YLR221C, strain rsa3, active compounds read low 0.985 | locus YLR258W, strain gsy2, active compounds read low 1.03 | locus YLR262C, strain YPT6 (second series), active compounds read low 0.923 | locus YLR320W, strain mms22, active compounds read low 1 | locus YLR342W, strain FKS1, active compounds read low 1 | locus YLR357W, strain rsc2, active compounds read low 1.02 | locus YLR370C, strain arc18, active compounds read low 1 | locus YLR384C, strain iki3, active compounds read low 0.995 | locus YML120C, strain ndi1, active compounds read low 0.979 | locus YMR058W, strain fet3, active compounds read low 0.98 | locus YMR125W, strain sto1, active compounds read low 1.02 | locus YMR129W, active compounds read low 0.992 | locus YMR205C, strain PFK2, active compounds read low 1.09 | locus YMR231W, strain pep5, active compounds read low 1.02 | locus YMR307W, strain GAS1, active compounds read low 1.02 | locus YNL071W, strain lat1, active compounds read low 0.992 | locus YNL175C, strain NOP13, active compounds read low 0.976 | locus YNL183C, strain NPR1, active compounds read low 0.925 | locus YNL197C, strain WHI3, active compounds read low 0.977 | locus YNL209W, strain ssb2, active compounds read low 1 | locus YNL224C, strain SQS1, active compounds read low 0.995 | locus YNL248C, strain rpa49, active compounds read low 0.936 | locus YNL322C, strain KRE1 (second series), active compounds read low 1.01 | locus YNL322C, strain KRE1, active compounds read low 0.996 | locus YNR049C, strain mso1, active compounds read low 0.995 | locus YOR001W, strain rrp6, active compounds read low 0.949 | locus YOR070C, strain gyp1, active compounds read low 1 | locus YOR080W, strain dia2, active compounds read low 1 | locus YOR083W, strain WHI5 (second series), active compounds read low 0.948 | locus YOR083W, strain WHI5, active compounds read low 0.944 | locus YOR106W, strain vam3, active compounds read low 0.951 | locus YOR231W, strain MKK1, active compounds read low 0.981 | locus YOR265W, strain rbl2, active compounds read low 0.991 | locus YOR270C, strain vph1, active compounds read low 0.946 | locus YOR290C, strain snf2, active compounds read low 0.939 | locus YPL051W, strain arl3, active compounds read low 0.98 | locus YPL078C, strain atp4, active compounds read low 0.931 | locus YPL106C, strain sse1, active compounds read low 1.02 | locus YPL240C, strain hsp82, active compounds read low 0.975 | locus YPL241C, strain CIN2, active compounds read low 0.998 | locus YPL256C, strain CLN2, active compounds read low 1.03
